A selection: hits, their analogues and other compounds. The true share with any hit is near 7.5%.
Rab9 prom act: qHTS Assay for Rab9 Promoter Activators | AID 485297, 2010 | hit rate 2.8% among 320,000 | Potency, µM (top dose mostly 9.22 µM), without a hit: at the highest dose activation, negative = inhibition, hits mostly activators | Huh7 Rab9 promoter-luciferase reporter, luminescence, 24 h; also: % of control where 0% means no effect; nearly all actives have a fitted effect of over 60% in size
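Measured in stably transfected Huh7 cells bearing a Rab9 promoter–luciferase construct: 24 h compound treatment at 37 °C, followed by luminescence detection.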
SMN2 splice up: qHTS Assay for Enhancers of SMN2 Splice Variant Expression | HEK293 SMN2-luciferase splicing reporter, luminescence, 30-36 h | Potency, µM (doses to about 46.1 µM), for inactives: top-dose activity change, positive = activation, hits mostly activators | hit rate 2.8% among 210,000 | AID 1458, 2008; also: % of control where 0% means no effect; nearly all actives have a fitted effect of over 55% in size
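HEK293 cells carry an SMN2 minigene-luciferase reporter in which exon 7 inclusion puts luciferase in frame. Cells were seeded at 2000 cells/well, attached for 10-12 hours, then exposed to compounds for 30-36 hours at 37C before ONE-Glo luminescence.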
NPC1 promoter act: qHTS Assay for NPC1 Promoter Activators; Huh7 NPC1 promoter luciferase reporter, 24 h; Potency, µM (titrated, usually from 9.22 µM), inactives show at the top dose activation, most hits filed as activators; hit rate 2.4% among 320,000; also: % of control where 0% means no effect; nearly all actives have a fitted effect of over 60% in size
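NPC1 promoter–luciferase Huh7 cells; 24 h compound; luminescence.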
ELG1 genotox: qHTS screen for small molecules that induce genotoxicity in human embryonic kidney (HEK293T) cells expressing luciferase-tagged ELG1; hit rate 1.3% among 330,000; Potency, µM (highest dose often 46 µM), for inactives: top-dose activity change, positive = activation, usual class: activators; AID 504466, 2011; HEK293T ELG1-luciferase reporter, luminescence, 16 h; also: % of control where 0% means no effect; nearly all actives have a fitted effect of over 60% in size
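ELG1-luciferase HEK293T cells, 2,000/well; compound pinned in; 16 hr, 37 °C, 5% CO2; ONE-Glo, 30 min RT; luminescence on CCD imager.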
FLuc modulator: qHTS profiling assay for firefly luciferase inhibitor/activator using purifed enzyme and Km concentrations of substrates (counterscreen for miR-21 project); Potency, µM (series often up to 57.5 µM), without a hit: at the top dose activity change, negative = inhibition, actives largely listed as inhibitors; hit rate 6.9% among 360,000; purified FLuc, Km substrates, luminescence inhibition; Luciferin 4-monooxygenase (Photinus pyralis), P08659;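 also: plate controls were vehicle for no effect and reference inhibitor for full effect; nearly all actives have a fitted effect of over 55% in size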
Target sequence (P08659 whole entry, looked up): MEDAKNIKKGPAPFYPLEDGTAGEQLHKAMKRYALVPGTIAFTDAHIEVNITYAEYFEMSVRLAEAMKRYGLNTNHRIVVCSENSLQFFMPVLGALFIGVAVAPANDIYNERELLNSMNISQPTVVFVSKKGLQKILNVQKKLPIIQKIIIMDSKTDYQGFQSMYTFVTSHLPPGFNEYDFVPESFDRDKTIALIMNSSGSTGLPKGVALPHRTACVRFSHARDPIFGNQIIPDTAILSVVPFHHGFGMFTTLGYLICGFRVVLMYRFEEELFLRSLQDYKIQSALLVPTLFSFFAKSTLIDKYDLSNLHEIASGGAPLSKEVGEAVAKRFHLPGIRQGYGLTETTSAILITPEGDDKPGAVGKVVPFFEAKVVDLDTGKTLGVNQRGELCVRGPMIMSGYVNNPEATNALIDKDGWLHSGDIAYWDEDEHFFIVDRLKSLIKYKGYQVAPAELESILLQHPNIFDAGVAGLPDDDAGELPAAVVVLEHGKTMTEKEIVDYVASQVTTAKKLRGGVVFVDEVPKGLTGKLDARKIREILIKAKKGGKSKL
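Biochemical qHTS of compounds, final roughly 60 µM downward over six points, against 10 nM purified firefly luciferase using Km concentrations of substrates (10 uM D-luciferin, 10 uM ATP) in Tris acetate pH 7.5 buffer; luminescence output.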
KinaseGlo FLuc: Counterscreen for Luciferase (Kinase-Glo TM) Inhibition; Potency, µM (titrated, usually from 38.3 µM), for inactives: at the top dose activity change, negative = inhibition, most hits filed as inhibitors; AID 1379, 2008; Kinase-Glo luciferase, ATP luminescence, 8 min; hit rate 0.28% among 200,000; also: % is scaled to controls: 0 for no effect and ±100 for the full control effect; nearly all actives have a fitted effect of over 60% in size
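Compound is pinned into ATP-containing buffer (10 uM ATP, imidazole pH 7.2, 7 mM MgCl2). Kinase-Glo luciferase reagent is then added. Light output is recorded following an 8-min room-temperature incubation.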
Numbers without * were called inactive; ? = inconclusive; . = no result given; [ ] = dose if it differs, or a comment. Calls follow the shape of the dose curve; as a rule, active = well fitted curve in the direction sought with a large enough effect; inconclusive = small, poorly fitted or top-dose-only effect, or another doubt; inactive = no such curve, though single readings can be large; an effect the other way counts as inactive or inconclusive. Potency is read from the fitted curve at half-maximal effect.

SMILES	Rab9 prom act	SMN2 splice up	NPC1 promoter act	ELG1 genotox	FLuc modulator	KinaseGlo FLuc
N[C@@H](CSC1c2ccccc2-c2ccccc21)C(=O)O	.	-3%[9.22 µM]	.	.	.	-4%[7.66 µM]
O=C1NC(=O)N(Cc2ccc(F)cc2)C(=O)/C1=C/c1cccs1	2%	-21%	-4%	?	?	0%
CCC(COC(=O)NC)NC(=O)Oc1cccc(C)c1 (stereo unspecified)	7%	10%	-3%	3%	-2%	6%
O=C(CN1CCCC1=O)Nc1ccccc1	-3%	7%	-1%	3%	2%	4%
O=C(CSCc1ccccc1)Nc1ccc2c(c1)OCO2	3.2µM*	11%	?	?	15µM*	0%
CC(C)(C)c1cc(C#N)cc(Br)c1OP(=O)(Oc1c(Br)cc(C#N)cc1C(C)(C)C)c1ccccc1	.	-5%[9.22 µM]	.	.	.	-1%[7.66 µM]
Cc1ccc(/C=C2\C(=O)NC(=S)N(c3cccc(F)c3)C2=O)o1	-1%	.	-3%	0%	17µM*	.
C[C@]12CC[C@@H]3[C@H](CCC4=CC(=O)CC[C@]43C)[C@]1(O)CC[C@@]2(O)C(=O)CO	.	3%[9.22 µM]	.	.	.	-5%[7.66 µM]
Oc1cccc(/C=N/NP(=S)(c2ccccc2)c2ccccc2)c1	-3%	-14%	1%	3%	24µM*	19%
O=C(O)CNC(=O)c1ccc([As](=O)(O)O)cc1	.	-12%[9.22 µM]	.	.	.	-4%[7.66 µM]
O=c1oc2ccccc2c(O)c1C(c1ccc([N+](=O)[O-])cc1)c1c(O)c2ccccc2oc1=O	2%	-10%	-4%	-10%	19µM*	0%
O=C1NC(=O)C(=Cc2cc(Cl)ccc2OCc2ccc(C(=O)O)cc2)C(=O)N1	-1%	-9%	-2%	0%	24µM*	-7%
O=C(Nc1ccccc1F)Oc1cccc(OC(=O)Nc2ccccc2F)c1	2.8µM*	.	3.5µM*	10%	17µM*	.
O=C1NC(=O)C(=Cc2ccc(-c3ccc(Cl)cc3)o2)C(=O)N1	0%	.	0%	-16%	6.7µM*	.
CN1/C(=C\C=Nc2ccccc2)C(C)(C)c2ccccc21	2%	.	1%	0%	-2%	.
O=C(N/N=C/c1c(O)n(-c2ccccc2)c(=S)[nH]c1=O)c1ccccc1	2%	.	0%	6%	?	.
O=C(Oc1ccc2ccccc2c1Cl)N1CCCC1	2µM*	13µM*	2.8µM*	2.1µM*	12µM*	-3%
O=C(c1cc(-c2ccccc2)on1)N1CCC2(CC1)OCCO2	4µM*	18µM*	?	?	15µM*	-1%
CCN1C(=O)/C(=C\c2ccc([N+](=O)[O-])s2)C(=O)NC1=S	2%	-24%	-19%	-13%	8.5µM*	-12%
CCOP(=S)(OCC)SCSC(C)(C)C	.	-3%	.	.	.	.
CCCCCCOc1ccc(CN2CCN(CCO)CC2)cc1	4µM*	15%	2.2µM*	8.2µM*	19µM*	-3%
COc1ccc(CCn2c(O)c(C=NCc3cccnc3)c(=O)[nH]c2=O)cc1OC	0%	-11%	1%	1%	2%	2%
CCOc1ccc(NCc2cccn2-c2nnc(N3CCC(C(=O)NCC(C)c4ccccc4)CC3)s2)cc1 (stereo unspecified)	.	-63%	.	.	0%	.
O=C(CCl)c1ccccc1	.	0%	.	.	.	.
O=C(O)C[C@H]1NCc2cc3ccccc3nc21	.	-3%[9.22 µM]	.	.	.	-2%[7.66 µM]
SMILES	Rab9 prom act	SMN2 splice up	NPC1 promoter act	ELG1 genotox	FLuc modulator	KinaseGlo FLuc
COc1ccc2o/c(=N\O)c(C(=O)Nc3ccc(C)cc3)cc2c1	0%	.	-1%	?	?	0%
CCOc1ccc2nc(NC(=O)c3cccn(Cc4ccc(C)cc4)c3=O)sc2c1	.	.	.	.	-6%	.
O=C(Nc1ccon1)c1cccn(Cc2ccccc2)c1=O	.	.	.	.	-2%	.
O=C(CSc1nnc(NC(=O)c2cccc(F)c2)s1)NCc1ccco1	?	.	?	26%	3.4µM*	.
O=C(C[C@H](c1ccccc1)c1c(O)c2ccccc2oc1=O)c1ccccc1	.	-4%[9.22 µM]	.	.	.	-4%[7.66 µM]
CN(CCc1ccc(Cl)c(Cl)c1)[C@H]1CCCC[C@H]1N1CCCC1	.	.	.	.	.	2%
O=C(O)C(Oc1nc(=S)[nH]c(=S)[nH]1)(c1ccc(Cl)cc1)c1ccc(Cl)cc1	.	1%[9.22 µM]	.	.	.	-1%[7.66 µM]
NCCP(=O)(O)O	.	3%[9.22 µM]	.	.	.	-2%[7.66 µM]
CN1C[C@H](C(=O)N[C@@]2(C)O[C@@]3(O)[C@H]4CCCN4C(=O)[C@@H](Cc4ccccc4)N3C2=O)C=C2c3cccc4[nH]cc(c34)C[C@@H]21	.	-3%[9.22 µM]	.	.	.	-8%[7.66 µM]
c1ccc(CCN2CCOCC2)nc1	.	-20%[9.22 µM]	.	.	.	-4%[7.66 µM]
O=C1NC(=O)C(=Cc2cccc(OCCOc3ccccc3)c2)C(=O)N1	0.32µM*	.	0.56µM*	?	15µM*	.
COc1ccc(NC2=NCC(C)S2)cc1 (stereo unspecified)	14%	21%	2%	5%	-5%	-1%
CN(C)c1ccc(C(=O)c2ccc(N(C)C)cc2)cc1	-4%	-18%	-12%	23µM*	13µM*	-2%
